PrPC TRFRET = inhibitors of human cell surface prion protein PrPC; TR-FRET read-out; inhibition, % at 13.8 µM; 370,000 tested, 0.43% active; in the data active = inhibition above about 24%; note: 0% = median of the test wells and 100% = reference compound wells
PrP UTR inh = suppresses PrP 5' UTR mRNA reporter expression; cell-based PrP 5' UTR mRNA reporter, plate reader; inhibition, % (test concentration not listed); 340,000 tested, 0.35% active; AID 488862; in the data active = inhibition above about 52%; note: 0 = median of the neutral control wells
MazEF act = activators of E. coli MazEF toxin-antitoxin RNase; P0AE70; FAM/BHQ RNA-DNA oligo cleavage fluorescence, 5 h; activation, % at 20 µM; 350,000 tested, 0.32% active; in the data active = activation above about 50%
Target sequence (P0AE70 whole entry, looked up): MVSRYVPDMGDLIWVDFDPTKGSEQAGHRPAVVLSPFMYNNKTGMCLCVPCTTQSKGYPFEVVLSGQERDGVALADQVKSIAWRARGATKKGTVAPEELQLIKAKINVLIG
DUSP3 inh = DUSP3 (human) phosphatase inhibition. P51452. recombinant VHR phosphatase, pNPP absorbance. inhibition, % at 13.3 µM. 290,000 tested, 0.52% active. AID 1654; in the data active = inhibition above about 50%
Target sequence (P51452 whole entry, looked up): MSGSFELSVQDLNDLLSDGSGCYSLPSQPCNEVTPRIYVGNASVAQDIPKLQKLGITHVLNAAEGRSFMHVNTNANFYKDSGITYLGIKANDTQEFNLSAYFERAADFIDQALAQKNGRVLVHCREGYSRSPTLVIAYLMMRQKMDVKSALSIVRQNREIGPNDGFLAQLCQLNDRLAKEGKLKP
Mtb hypoxia rep = reduces hypoxia-regulated biosensor signal in M. tuberculosis | M. tuberculosis hypoxia-regulated fluorescent reporter, fluorescence | fluorescence inhibition, % (test concentration not listed) | 300,000 tested, 0.1% active | AID 1159583; in the data active = fluorescence inhibition mostly above about 23%, no sharp cut-off; inactive = mostly below about 17%
3CLpro inhibitor = SARS-CoV 3CLpro protease inhibition. inhibition, % at 6 µM. recombinant SARS-CoV 3CLpro, quenched FRET peptide cleavage. P0C6X7. 290,000 tested, 0.14% active; in the data active = inhibition above about 12%
* marks the source's active call; other numbers are inactive results; nt = not tested or not shown; + = active, no number. Most compounds without a hit are left out; they make up all but 1.5% or so of the library.

SMILES | PrPC TRFRET | PrP UTR inh | MazEF act | DUSP3 inh | Mtb hypoxia rep | 3CLpro inhibitor
CCOC(=O)/C(=C/C=C1\Sc2cc(C)c(C)cc2N1CC)C(C)=O | -5 | -1 | -373 | 6 | -56 | -4
CC(=O)Nc1cc(N=Cc2ccc(O)cc2O)c(Cl)cc1Cl | nt | -34 | 130* | -1 | 7 | -1
CN(c1ccccc1)C1CCCCC1NS(=O)(=O)c1ccc(Cl)cc1 (stereo unspecified) | 8 | -51 | 0 | -5 | -46 | 4
C=CC[n+]1c(-c2ccc(OC)cc2)csc1NNC(=O)Nc1ccccc1 | 8 | -95 | 2 | 9 | -1 | 7
C=C(C)C1CC=C(C)C(=NNC(=O)COc2cccc(C)c2)C1 (stereo unspecified) | nt | nt | nt | nt | 5 | nt
CC(=NNC(=O)c1c[nH]c2ccccc12)c1ccc(C)o1 | nt | nt | nt | nt | -15 | nt
O=C(c1cccc(-c2ccccc2)c1)N1CC[C@@H](N2CCC(O)CC2)[C@H](O)C1 | -7 | -12 | -1 | 51* | nt | -6
COc1ccc(Nc2nc3c(C)cccn3c(=O)c2C=NCc2ccccc2)cc1 | -1 | -2 | -8 | -10 | 14 | 1
CN(C)c1ccc(C=C2C=Cc3ccccc32)cc1 | 5 | -10 | 98* | nt | 1 | nt
Clc1cccc(Cl)c1Cn1nnc(N2CCCC2)n1 | -4 | -21 | 6 | 9 | 36* | 2
CCN(CC)c1ccc(C=NN2CCN(c3ccccn3)CC2)cc1 | nt | nt | nt | nt | 16 | nt
O=C(Nc1cccc2ccccc12)N1CC=C(c2ccccc2)CC1 | 3 | -12 | 78* | 4 | 10 | 0
Cc1ccc(NC(=O)Nc2cccnc2)cc1Cl | 0 | -43 | 2 | 10 | 6 | 21*
Cc1ccc(NC(=O)NNS(=O)(=O)c2ccc(Br)cc2)cc1 | -2 | -6 | 0 | 9 | nt | 1
O=C(OCC(=O)C12CC3CC(CC(C3)C1)C2)c1ccc(CO)cc1 | -5 | -26 | -2 | nt | 25* | nt
CC(C)CCN1C(=O)c2ccc(-c3nc4ccccc4c(=O)o3)cc2C1=O | 6 | -13 | 9 | 50* | 9 | -2
Cn1c(CNc2ccc(O)cc2)nc2ccccc21 | -9 | -31 | 105* | nt | 1 | -2
OCC#CCSc1nnc(-c2ccc(Br)cc2)o1 | 0 | -13 | 3 | 5 | nt | 3
COCCCNC(=S)N1CCCN(c2nc3cc(C)c(C)cc3cc2C#N)CC1 | 1 | -2 | 3 | 16 | 25 | -5
COCCN1C(=O)C(=O)C(=C(O)c2ccc3c(c2)OCCO3)C1c1ccc(C(=O)OC)cc1 (stereo unspecified) | nt | nt | nt | nt | 0 | nt
COc1ccccc1N1C(=O)S/C(=C\c2cc(C)n(C)c2C)C1=O | -11 | -15 | + | 18 | 9 | -2
CCn1c(SCC(=O)N(C)c2ccccc2)nc2c([nH]c3ccccc32)c1=O | 1 | 5 | -1 | 53* | 0 | -2
O=C(COC(=O)c1ccccc1O)NC1CCCc2ccccc21 (stereo unspecified) | 8 | -3 | -1 | nt | 33* | nt
Cc1ccc2nc3c(c(N)c2c1)CCN3C | -12 | -41 | 1 | 58* | nt | -6
S=c1[nH]ncn2c1cc1oc3ccccc3c12 | 97* | -22 | -2 | -15 | -3 | -1
SMILES | PrPC TRFRET | PrP UTR inh | MazEF act | DUSP3 inh | Mtb hypoxia rep | 3CLpro inhibitor
COC(=O)C1=C(C)N(Cc2ccco2)C(=O)/C1=C\c1ccc(N(C)C)cc1 | 0 | -1 | + | 5 | nt | 2
COc1cccc(NC(=O)NNS(=O)(=O)c2ccc(OC)cc2OC)c1 | 7 | -13 | 1 | 50* | 7 | -2
O=[N+]([O-])c1cccc(/C=C/c2nc(C=Nc3ccccc3)c(O)o2)c1 | -9 | -41 | 133* | 2 | 1 | -4
OCCN(Cc1ccccc1)c1ncnc2sccc12 | 15 | 10 | 1 | 51* | 19 | -4
CC(=NNC(=O)C1CCCC1)c1ccc(Cl)c(Cl)c1 | nt | nt | nt | nt | 6 | nt
Cc1nnc(SCC(=O)Nc2cc(C(C)(C)C)nn2-c2ccccc2)s1 | -4 | -20 | 3 | -1 | 11 | 3
CCCc1cc(=O)oc2cc(OCC(=O)NCc3ccccn3)ccc12 | 4 | -24 | 2 | -9 | -7 | -1
Cc1ccc(C(=O)NN=Cc2ccc(N3CCOCC3)cc2)c(C)c1 | nt | nt | nt | nt | 1 | nt
NS(=O)(=O)c1ccc(NC(=S)NC(=O)c2ccc3c(c2)OCO3)cc1 | 12 | -53 | 39 | 14 | -4 | 5
Cc1ccc(N/C(N)=N/c2nc(CSc3nnc(N)s3)cc(=O)[nH]2)cc1 | 1 | -5 | 6 | 53* | -11 | 2
O=C(Nc1ccc(N2CCN(C(=O)c3ccccc3)CC2)cc1)c1ccc(Br)o1 | 14 | -12 | 4 | 13 | 8 | -2
O=C(CC(=O)NN=Cc1c(Cl)cccc1Cl)NCc1cccnc1 | nt | nt | nt | nt | 2 | nt
CN(C)CCOc1ccc(-c2c(-c3ccsc3)sc3ccccc23)cc1 | -4 | -8 | -6 | nt | nt | nt
CC(=O)c1cc2c(C)c(C(=O)c3ccccc3)oc2cc1O | -11 | -8 | 89* | -13 | 1 | -1
O=C(Oc1c(CN2CCOCC2)cc(Cl)c2cccnc12)c1cccs1 | 3 | 14 | 1 | 52* | -6 | 9
Cc1ccc2nc3sc(C(=O)Nc4c(C)[nH]c(=O)[nH]c4=O)c(N)c3cc2c1 | 4 | -19 | 12 | 1 | 3 | -2
O=C(NN=C(c1ccccc1)c1ccccn1)c1ccccc1 | 3 | 11 | 6 | nt | nt | nt
O=C(NN=Cc1cc(Cl)ccc1O)c1ccncc1 | nt | nt | nt | nt | 8 | nt
Nc1ncnc2c1ncn2[C@@H]1O[C@H](CO)[C@@H](O)[C@H]1O | 1 | -18 | 10 | 5 | nt | -6
COCCN1C(=O)/C(=C/c2ccc(N3CCCC3)cc2)SC1=S | 6 | -18 | 318* | 6 | -3 | 0

High-throughput results deposited in PubChem BioAssay by several laboratories.
